From PubChem BioAssay (NCI)
The panel holds about 79,000 compounds, 15% with a hit somewhere; the sample as a whole holds those more often. No stated cut-off is given here; in the data, active means growth inhibition above about 70%; inactive means the rest.

What was measured:
[1] = NCI Yeast Anticancer Drug Screen. Data for the rad50 strain (AID 155);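 further: 0% = growth of vehicle-only cultures of the same strain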; settings: S. cerevisiae rad50 strain growth inhibition; at 50.0 µM; active compounds read high
Outline: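 Genetically altered yeast (DNA repair pathway); compound treatment; growth inhibition vs vehicle ctrl.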

[2] = NCI Yeast Anticancer Drug Screen. Data for the mec2-1 strain (AID 157); settings: S. cerevisiae mec2-1 strain, at 50.0 µM, active compounds read high
Outline: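 mec2-1 yeast strain, carrying an alteration in DNA damage repair or cell cycle control, was exposed to compounds; growth inhibition was measured relative to vehicle-treated controls.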

[3] = NCI Yeast Anticancer Drug Screen. Data for the sgs1 mgt1 strain (AID 161);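 further: 0% = growth of cultures given vehicle only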; settings: S. cerevisiae sgs1 mgt1 strain, at 50.0 µM, active compounds read high
Outline: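 Yeast cells carrying a defined DNA-repair defect were exposed to test compounds. Growth inhibition was measured relative to vehicle-treated controls.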

[4] = NCI Yeast Anticancer Drug Screen. Data for the cln2 rad14 strain (AID 165);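 further: 0% = growth equal to vehicle treated cultures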; settings: S. cerevisiae cln2 rad14 strain, at 50.0 µM, active compounds read high
Outline: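 Yeast carrying cln2 and rad14 alterations (cell cycle control and DNA damage repair) were exposed to compounds. Growth inhibition was measured against vehicle-treated controls.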

[5] = NCI Yeast Anticancer Drug Screen. Data for the bub3 strain (AID 167); settings: S. cerevisiae bub3 mutant strain, at 50.0 µM, active compounds read high
Outline: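 Yeast carrying a defined mutation is treated with each compound, and growth is compared with that of vehicle-exposed cells to give inhibition.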

[6] = NCI Yeast Anticancer Drug Screen. Data for the mlh1 rad18 strain (AID 175); settings: S. cerevisiae mlh1 rad18 strain growth inhibition; at 50.0 µM; active compounds read high
Outline: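 Growth inhibition of the yeast strain was measured after compound exposure and expressed relative to vehicle-treated controls. The strain carries defined defects in DNA damage repair.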

Measured: growth inhibition

COc1cc(CN)ccc1O
inactive: [1] 1.65% | [2] -6.25% | [3] -8.75% | [4] 10.7% | [5] 11.8% | [6] 12.2%

COc1cc(C2NC(=O)C(C#N)=C(Nc3cccc(C)c3)S2)ccc1O (centres undefined)
inactive: [1] -2.7% | [2] -18.8% | [3] 13.4% | [4] 1% | [5] -6.15% | [6] -16.9%

COc1cc(CCN=Cc2ccccc2O)c([N+](=O)[O-])cc1OC
inactive: [1] -3.6% | [2] -10.5% | [3] 16.1% | [4] 11.7% | [5] -7.05% | [6] -2.35%

N/N=C(/Cc1ccccc1)NNC(N)=S
inactive: [1] 1.95% | [2] -13.7% | [3] -26.6% | [4] -4.2% | [5] -12% | [6] -0.45%

CC(C)(C)c1cc(O)c(C(C)(C)C)cc1O
inactive: [1] 12.1% | [2] -0.05% | [3] 6.05% | [4] -1.85% | [5] 0.15% | [6] 11.2%

CN(C)Cc1cc(C(C)(C)CC(C)(C)C)ccc1O
inactive: [1] 38.2% | [2] -3.2% | [3] 6.3% | [4] -43.9% | [5] 17.1% | [6] 42.5%

COc1cc2cc(c1Cl)N(C)C(=O)C[C@H](OC(=O)[C@H](C)N(C)C(C)=O)[C@]1(C)O[C@H]1[C@H](C)[C@@H]1C[C@@](O)(NC(=O)O1)[C@H](OC)C=C/C=C(\C)C2
inactive: [1] 12.1% | [2] -11.4% | [3] 6.55% | [4] 14.1% | [5] 5.9% | [6] 25.3%

CCOc1ccccc1/C=N/Nc1nc2ccccc2o1
inactive: [1] 30.6% | [2] 0.4% | [3] -2.8% | [4] -23.8% | [5] 6.85% | [6] 33.6%

O=C(O)/C=C/C(=O)NCc1ccccc1
inactive: [1] 34.6% | [2] 42.6% | [3] 48% | [4] 1.4% | [5] 44.4% | [6] 26.7%

O=C1OC(c2ccc(F)cc2)CC1CN1CCOCC1 (centres undefined)
inactive: [1] 0.45% | [2] 12.6% | [3] 30.6% | [4] 27.3% | [5] 24.3% | [6] 38.5%

CCOC(=O)c1coc(C(=O)OCC)c1C(=O)OCC
inactive: [1] -4.95% | [2] -18.1% | [3] 5.25% | [4] -3.05% | [5] 4.6% | [6] 5.3%

O=C1C=CC2=C3c4cc(O)c(O)cc4CC3(O)COC2=C1O (centres undefined)
inactive: [1] -40.6% | [2] -45.4% | [3] -9.1% | [4] -6.7% | [5] -5.7% | [6] -32%

COc1ccccc1NC(=O)c1cc2cc(Br)ccc2cc1O
inactive: [1] 34.8% | [2] 41.1% | [3] 55.7% | [4] 41.6% | [5] 49% | [6] 34.2%

COc1cc(/C=C(\C#N)C(=O)c2ccccc2)ccc1OCc1ccccc1
inactive: [1] -1.1% | [2] -18.8% | [3] -15.2% | [4] 1.25% | [5] -26.7% | [6] -18%

CCOc1ccc2[nH]c(=S)sc2c1
inactive: [1] 35.5% | [2] 12.9% | [3] 29.9% | [4] 15.5% | [5] -1.5% | [6] 21.4%

Clc1ccc(-c2n[nH]c3c2Cc2ccccc2-3)cc1Cl
inactive: [1] -5.1% | [2] -10.8% | [3] 16.4% | [4] 16.4% | [5] 11.8% | [6] 7.45%

Nc1ccccc1SC(CC(=O)c1ccccc1)c1c(Cl)cccc1Cl (centres undefined)
inactive: [1] -11.5% | [2] -9.65% | [3] 2.1% | [4] 1.75% | [5] 2.85% | [6] 16.7%

CC(C(=O)O)(C1CCCCC1)C1(O)CCCCC1 (centres undefined)
inactive: [1] 29.8% | [2] 45.5% | [3] 39.9% | [4] 59.5% | [5] 62.5% | [6] 29.5%

Cc1cc(C(C)(C)C)cc(C)c1Br
inactive: [1] -1.85% | [2] -0.85% | [3] -9.25% | [4] -15.3% | [5] 0.15% | [6] -1.65%

COc1ccc(OC)c(/C=C2\CCc3ccccc3C2=O)c1
inactive: [1] 17.4% | [2] -30.1% | [3] 27.5% | [4] 7.4% | [5] 47.7% | [6] -23.6%

C=CC[N+](C)(C)C
inactive: [1] 6.75% | [2] -27.9% | [3] 5.75% | [4] 7.7% | [5] 14.2% | [6] 7.4%

Cc1cc(NC(=O)CSCC(=O)O)no1
inactive: [1] -19.2% | [2] -34.5% | [3] -2.45% | [4] 7.8% | [6] -2.75%

CC(C)=C(NC(=O)c1ccccc1)C(=O)O
inactive: [1] 14.1% | [2] 0.35% | [3] -5.25% | [4] 22% | [5] -2.7% | [6] 12.9%

CCOC(=O)c1cc(/C=C/c2ccc(Cl)cc2Cl)on1
inactive: [1] -31.4% | [2] -52.7% | [3] -43% | [4] -41.1% | [5] -36.1% | [6] -45.5%

O=S(=O)(Cc1ccccc1)c1ccccc1
inactive: [1] 4.6% | [2] 1.1% | [3] 2.1% | [4] -0.8% | [6] 23.9%

COc1ccccc1N1CCN(C(=S)Nc2ccccc2)CC1
inactive: [1] 32.3% | [2] -13.8% | [3] 0.8% | [4] -1.05% | [5] -2.7% | [6] 15.3%

COc1ccc(C(O)c2ccccc2)cc1 (centres undefined)
inactive: [1] 2.2% | [2] -17.4% | [3] -34.9% | [4] -50.2% | [5] -28.1% | [6] -15.2%

O=c1cc(-c2ccccc2)nc2cc(-c3ccco3)[nH]n12
inactive: [1] -8.1% | [2] -14.7% | [3] -6.05% | [4] 7.9% | [6] -3.85%

C#CC(C(C)C)N(CCO)CCCC (centres undefined)
inactive: [1] 11.2% | [2] 4.55% | [3] 8.3% | [4] 7.35% | [5] 26.7% | [6] 16%

COc1cccc(/C=N/NC(=S)NC2CC3CCC2C3)c1O (centres undefined)
inactive: [1] -21.6% | [2] -33.1% | [3] -3.4% | [4] -9.9% | [5] -13.9% | [6] -3.5%

O=C(O)CCC(NC(=O)OCc1ccccc1)C(=O)O (centres undefined)
inactive: [1] -4.05% | [2] 2.55% | [3] -8.45% | [4] 9.55% | [6] -5.15%

COC(=O)Nc1nc2ccc(C(=O)c3ccc(F)cc3)cc2[nH]1
inactive: [1] -9% | [2] -6.35% | [3] -30.2% | [4] -26.4% | [5] -17.5% | [6] -43.9%

O=c1[nH]cc(Cl)cc1O
inactive: [1] -0.15% | [2] -3.3% | [3] -1.35% | [4] -40.9% | [6] 4.9%

CCCCCC(C)(CC(=O)O)CC(=O)O
inactive: [1] -18.6% | [2] -15.3% | [3] -21.4% | [4] -27.8% | [5] 0.7% | [6] -15.4%
